VCAM1 TNFa pot: potentiators of TNFa-induced VCAM1 expression, primary screen, imaging, HUVEC, TNFa stimulus, immunofluorescence. HUVEC TNFa-stimulated VCAM-1 immunofluorescence, high-content imaging; scaled per plate to unstimulated/TNFa-only wells. activation, % at 2 µM. 0.19% of 93,000 active. AID 808, 2007;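 active = activation above the screen mean plus 3 SD, with well images confirming the hit on visual review, cut at about 28% in these data, passing the limit was not always enough; inconclusive = activation above that limit but images do not confirm it; inactive = activation not above that limit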;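 also: signal is the number of cytoplasmic VCAM-1 stained grains per positive cell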
VCAM1 pot conf: potentiators of TNFa-induced VCAM1 expression, confirmation, imaging, HUVEC, triplicate retest; shares compounds with VCAM1 TNFa pot; HUVEC TNFa-stimulated VCAM-1 immunofluorescence imaging; activation, % at 2 µM; 230 tested, under 10 active; AID 1034, 2008;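 active = activation above 30% in triplicate retests at 2 µM, then confirmed by visual review of the well images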;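 also: scaled per plate between unstimulated and TNFa-stimulated DMSO control wells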
Starred values were filed as active, the others as inactive; ? = inconclusive. A selection follows.

SMILES	VCAM1 TNFa pot	others
COc1ccccc1C(=O)NC(CCSC)C(=O)NCC(c1ccco1)N(C)C (stereo not given)	10
Cc1ccc(-n2c(SCc3cc(=O)n4ccsc4n3)nnc2-c2cccnc2)c(C)c1	-2
CCC/C(=N/NC(=O)c1csc(C)c1C)c1ccc(Cl)s1	1
CC(=O)c1c(C(C)=O)c(C)n(-c2nc(-c3ccccc3)c(C)s2)c1C	-12
NCCN1CCN(CCN)CC1	-94
CCOC(=O)c1ccc(NC(=O)Nc2ccc(S(N)(=O)=O)cc2)cc1	2
Cn1ccnc1C(=O)c1cc(=O)c2ccccc2o1	8
CCOC(=O)CC(=O)CSc1nc2c(C)c(C)ccc2cc1C	51*	VCAM1 pot conf=-10
CC(Sc1nnc(-c2cccs2)n1-c1ccccc1)C(=O)NCc1ccco1 (stereo not given)	-3
Cc1nc2ccccc2n1CCCOc1ccccc1	-62
CC(C)Oc1cc(NC(=O)CSCC(=O)Nc2cccc(C(F)(F)F)c2)c(Cl)cc1Cl	-4
CCOC(=O)c1c(C)c(C(=O)N2CCc3ccccc3C2)c(C)n1CC	7
CCOC(=O)c1ccc(NC(=O)COc2cc(=O)n(CC)c3ccccc23)cc1	0
CCN1C(=O)C(CC(=O)Nc2ccc(Br)cc2)N(CCCc2ccccc2)C1=S (stereo not given)	-10
COc1ccc(-n2cnnc2SCCC#N)cc1	?	VCAM1 pot conf=-8
C/C(=N\Nc1nc2c(s1)CCCC2)c1ccccc1	-62
Cc1cc(C)c(C(N)=O)c(Nc2cccc3ccccc23)n1	-1
CCN(CC)S(=O)(=O)c1ccc(NC(=O)CSc2cccc[n+]2[O-])cc1	-4
O=C(NCc1ccccc1)C1CCCN(C(=O)Nc2ccccc2)C1 (stereo not given)	-3
CC(C)(C)NC(=O)CN(C(=O)Cn1nnc(-c2ccccc2F)n1)c1cccc2c1CCCC2	4
COc1ccc(CCNC(=O)NC23CC4CC(CC(C4)C2)C3)cc1OC	9
Cc1cccc(C2Nc3ccccc3C(=O)N2c2ccc(F)cc2)n1 (stereo not given)	7
CCN1CCN(C(c2cccs2)C(C)NS(=O)(=O)c2ccc(Br)cc2)CC1 (stereo not given)	4
COc1ccc2c(C)cc(SCC(=O)N3CCOCC3)nc2c1	?	VCAM1 pot conf=-21
Cn1c(SCCCC(=O)c2ccc(Br)cc2)nnc1-c1ccncc1	-7
SMILES	VCAM1 TNFa pot	others
c1nc(N2CCOCC2)c2sc3nc(N4CCOCC4)c4c(c3c2n1)CCCC4	-8
CC(=O)Nc1cccc(NC(=O)c2cc3ccccc3o2)c1	-6
O=C(CN1C(=O)NC2(CCCC2)C1=O)Nc1ccccc1F	1
CCC1CCc2c(sc(NC(=O)CSc3nc(-c4ccco4)cc(C(F)(F)F)n3)c2C#N)C1 (stereo not given)	6
O=C(CSCCO)Nc1cc(C(F)(F)F)ccc1Cl	6
Cc1cccc(N2CCN(C(=O)NCc3ccc(Cl)cc3)CC2)c1	-17
COc1ccc(NC(=O)C2CC2)cc1NS(=O)(=O)c1ccc(F)cc1	-2
Cc1ccc(C)n1NC(=O)c1ccccc1O	-8
CCN(CC)S(=O)(=O)c1ccc(C(=O)NCCCN=C2NS(=O)(=O)c3ccccc32)cc1	-48
Cc1ccc(NC(=O)C2CCN(S(=O)(=O)c3c(C)[nH]c(=O)[nH]c3=O)CC2)cc1	0
O=C(NCCCCCCNC(=O)C1CCCC1)C1CCCC1	19
C=CCn1c(SCc2ccccc2C#N)nnc1-c1ccccc1O	-3
CCOC(=O)N1CCC(NC(=O)c2ccc(CS(=O)(=O)c3ccc(OC)cc3)o2)CC1	-85
CCOC(=O)CSc1nc2ccc(C)cc2cc1C#N	-9
COCCNC(=O)CSc1nc2ccccc2c(=O)n1CCCC(=O)NCc1ccccc1	4
Cn1c(SCC(=O)NC2CCCCC2)nnc1-c1cccc(N)c1	-54
Cc1c(NC(=O)C(C)Sc2n[nH]c(N)n2)c(=O)n(-c2ccccc2)n1C (stereo not given)	7
O=C(NCc1ccco1)C1CCCN1C(=O)NCc1ccccc1 (stereo not given)	1
COc1ccc(C(=O)N2CCN(S(=O)(=O)c3ccccc3)CC2)c(OC)c1	-8
COC(=O)CSc1nnc(C)n1-c1cccc(C#N)c1	-6
OCCN(Cc1ccccc1)Cc1ccc(C(F)(F)F)cc1	-10
CC1(C)C(c2cccs2)=[N+]([O-])C2(CCCCC/C2=N\NC(N)=O)N1O (stereo not given)	15
CCCCOCCCNC(=O)c1cccs1	-90
Cc1nc(CS(=O)(=O)c2ccccc2)cc(N2CCOCC2)n1	-3
O=S(=O)(NCc1ccco1)c1ccc(S(=O)(=O)N2CCCCC2)cc1	-4
SMILES	VCAM1 TNFa pot	others
Cc1cccc(-n2c(SCc3cc(=O)n4c(C)cccc4n3)nc3[nH]ncc3c2=O)c1	0
CCN(CC)C(=O)CSc1nc(N)c(C#N)c(-c2cccs2)c1C#N	-13
CN(C)NC1CCS(=O)(=O)C1 (stereo not given)	-1
O=S(=O)(Nc1ccc(Cc2ccncc2)cc1)c1ccc(Br)cc1	6
CSC1=C(C#N)C(c2ccc(C)s2)CC(=O)N1 (stereo not given)	0
Nc1ccccc1NC(=O)c1ccccc1	-2
O=C(NC(=S)N(Cc1ccccc1)Cc1ccccc1)c1ccccc1F	4
Cc1ccccc1-c1nc(Cc2ccccc2)no1	9
S=C(Nc1ccccc1)Nc1cc(Cl)ccc1Oc1ccccc1	2
CCOC(=O)CSc1nc(-c2ccccc2)nc2c1oc1ccccc12	-4
CCOC(=O)c1ccccc1-c1csc(NS(=O)(=O)c2ccc(Cl)cc2)n1	-10
C=CCNC(=O)CCCOc1ccc(C)cc1	1
CCOc1ccc(NC(=O)C23CC4CC(C2)CC(c2ccccc2)(C4)C3)cc1	1
CC(C)Cn1cc(C(=O)NCCCOC(C)C)c2c3ccccc3n(C)c2c1=O	-9
C=C(C)C1CC=C(C)/C(=N/NC(=O)COc2cccc3ccccc23)C1 (stereo not given)	6
CN(C)S(=O)(=O)N(CC(=O)Nc1cccc(F)c1)c1ccccc1	-4
O=C(CN1CCN(CC(=O)Nc2ccccc2Cl)CC1)Nc1ccc2c(c1)OCCO2	-8
O=C(CSc1cccs1)Nc1ccc2ccccc2c1	12
COc1cccc(-c2ccc(-c3noc(-c4cccs4)n3)c(OC)n2)c1	1
COc1ccc(Cl)cc1Nc1nc(N)nc(C(F)(F)F)n1	8
CCOC(=O)c1ccccc1NC(=O)CSc1nnc(COc2ccccc2C)n1C	4
Cn1c(=O)c2c(ncn2CC(=O)Nc2nc3ccc(F)cc3s2)n(C)c1=O	-2
Cc1ccc(N2CC(C(=O)Nc3ccccc3C(=O)NC3CCCCC3)CC2=O)cc1C (stereo not given)	19
Cc1nc2ccc(F)cc2cc1C(=O)NCC1CCCO1 (stereo not given)	-12
CCCn1c(=N)n(CCOCCOCCn2c(=N)n(CCC)c3ccccc32)c2ccccc21	-17
O=C(CSc1ccc2nnc(-c3ccccc3)n2n1)N1CCN(c2ccccc2)CC1	-8

Screening results as filed in PubChem BioAssay.
